# Screening results: PubChem BioAssay, several laboratories
# Sampled rows, rich in hits. Any-hit rate of the full collection: about 4.5%.
# Rce1 inhib: yeast Ras-converting enzyme inhibition; Q03530; yeast membranes, quenched prenylated peptide cleavage fluorescence; calls only; 290,000 compounds, 0.27% hits;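 active = fall in fluorescence gain of 50% or more versus controls, with final raw signal at or below 3038400; inconclusive = same 50% fall but final raw signal above 3038400; inactive = fall in fluorescence gain under 50%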;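 also: plate controls were neutral control wells for no effect and wells lacking membranes for full effect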
# Rtt109 HAT inh: blocks Candida albicans Rtt109/Vps75 acetyltransferase activity. Q5AAJ8. purified Rtt109/Vps75, ThioGlo CoA-SH fluorescence, 4 h. inhibition, % at 34.9 µM. 330,000 compounds, 0.16% hits. AID 540336;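 active = inhibition of at least 50% in every replicate; inconclusive = best replicate reaches 50% inhibition but some replicates fall short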
# Target sequence (Q5AAJ8 whole entry, looked up): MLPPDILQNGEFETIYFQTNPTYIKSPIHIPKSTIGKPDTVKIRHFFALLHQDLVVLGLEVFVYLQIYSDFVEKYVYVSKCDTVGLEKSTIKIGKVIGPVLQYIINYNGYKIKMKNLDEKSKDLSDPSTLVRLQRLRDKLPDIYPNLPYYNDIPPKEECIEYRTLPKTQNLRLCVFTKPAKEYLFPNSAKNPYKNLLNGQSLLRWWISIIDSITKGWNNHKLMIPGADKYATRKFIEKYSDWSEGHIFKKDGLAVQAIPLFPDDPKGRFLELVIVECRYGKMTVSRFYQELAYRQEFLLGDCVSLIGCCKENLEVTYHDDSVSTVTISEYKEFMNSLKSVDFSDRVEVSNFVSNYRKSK
# HDAC3 inh: human HDAC3 inhibition | recombinant HDAC3, fluorogenic peptide/trypsin coupled, fluorescence | O15379 | inhibition, % at 8.3 µM | 320,000 compounds, 0.15% hits; in the data active = inhibition above about 26%, passing the limit was not always enough; inconclusive = no clear call, values can overlap the other calls
# Efflux pump inh: antifungal efflux pump inhibition, Nile Red retention; 330,000 compounds, 0.44% hits; inhibition, % at 10 µM; S. cerevisiae Candida pump triplex;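 active = plate passing quality check with inhibition over a set limit, or well fluorescence over plate mean plus 4 SD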;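 also: Nile Red retained in pooled yeast measured as flow cytometry median fluorescence; 0% = buffer negative control and 100% = Enniatin B positive control; higher means more Nile Red kept so more efflux inhibition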
# ALR H2O2 inh: blocks human ALR sulfhydryl oxidase activity | AID 485317 | inhibition, % (test concentration not listed) | P55789 | purified ALR, DTT oxidation, H2O2 HRP-luminol luminescence | 290,000 compounds, 3.8% hits;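 active = mean replicate inhibition above about 79%, with every replicate also reaching it, limit read from the data; inconclusive = only one of the two criteria met; inactive = mean below limit and not every replicate reaching it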
# Target sequence (P55789 whole entry, looked up): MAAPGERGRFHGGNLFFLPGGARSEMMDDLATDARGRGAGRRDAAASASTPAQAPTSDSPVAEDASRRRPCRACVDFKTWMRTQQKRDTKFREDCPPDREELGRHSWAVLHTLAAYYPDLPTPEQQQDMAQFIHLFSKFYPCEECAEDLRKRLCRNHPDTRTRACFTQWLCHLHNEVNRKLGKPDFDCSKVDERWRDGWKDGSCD
# GRK2 aptamer HTS: blocks RNA aptamer binding to human GRK2; P25098; bead flow cytometry, FAM-aptamer displacement from GRK2; inhibition of aptamer binding, % at 10 µM; 330,000 compounds, 0.59% hits; AID 488847;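 active = inhibition of aptamer binding above 40%, roughly 3 SD of noise, on plates passing a quality check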;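 also: median bead fluorescence of bound FAM aptamer so fluorescent compounds give negative values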
# * hit, by the source's call; i = inactive; ? = inconclusive; nt = no result shown; + = active, no number.
SMILES,Rce1 inhib,Rtt109 HAT inh,HDAC3 inh,Efflux pump inh,ALR H2O2 inh,GRK2 aptamer HTS
CCOc1ccc(-n2c(SCc3ccc([N+](=O)[O-])cc3)nnc2-c2ccc(OC)cc2)cc1,+,5.4,5.1,-0.2,-5.0,0.0
c1c2c(cc3sc(N4CCOCC4)nc13)OCO2,i,1.6,-1.7,0.0,97.3*,17.0
COc1ccc(-c2cc(-c3ccco3)[nH]c(=O)c2C#N)cc1OC,i,-0.8,nt,0.1,nt,2.0
CCOc1ccccc1C(=O)Nc1cc2c(cc1N1CCCC1)n(CC)c(=O)n2CC,i,30.4,13.3,-0.1,98.6*,0.0
O=C(COc1ccc2ccccc2c1)Nc1nnc(-c2ccco2)s1,i,nt,-1.6,-0.1,-7.1,0.0
Cc1ccccc1NCCC(=O)Nc1ccc(Cl)cc1,i,-3.0,-0.3,-0.1,98.5*,7.0
Cc1cc(NC(=O)CSc2cc(C)c3ccccc3n2)no1,nt,-7.7,-1.1,-0.2,-6.2,0.0
Cc1ccc(NC(=S)NCCCN2CCOCC2)cc1,i,-1.9,0.6,-0.1,39.1,1.0
CNC(=O)Nc1ccc2snnc2c1,i,-5.9,-4.4,0.4,52.0,0.0
Cc1nc(C(F)(F)F)c(C(=O)O)cc1-c1nc(-c2ccccc2)cs1,i,-4.8,2.8,-0.1,94.7*,0.0
CCN(CC)C(=N)/C(C#N)=N/Nc1ccc(C)cc1,i,4.9,-2.0,-0.2,98.6*,2.0
Cn1c(CSc2nc3ccccc3s2)n[nH]c1=S,i,1.4,-5.4,-0.2,97.8*,0.0
O=C(/C=C/c1cc(Br)ccc1O)c1ccco1,i,-0.7,nt,0.3,96.9*,1.0
Cn1c(=O)c2c(C(=O)O)cc(-c3ccccc3)nc2n(Cc2ccccc2)c1=O,i,-16.7,0.1,0.0,-1.2,3.0
Cc1ccc(S(=O)(=O)N2[C@@H](c3ccc(Cl)cc3)C(C(=O)O)=CC[C@H]2c2ccc(C(C)C)cc2)cc1,nt,-0.4,4.2,0.0,94.8*,0.0
Cc1nnc(Nc2ccc(C(=O)O)cc2)[nH]c1=O,i,nt,?,-0.1,-5.2,2.0
O=C(Nc1cccnc1Cl)C1=NN(c2ccccc2)C(=O)CC1,i,-0.1,-0.3,0.0,-4.4,2.0
Cc1cc(C)n(Cc2ccc(C(=O)O)cc2)n1,i,-1.6,2.4,-0.1,-3.0,1.0
COC(=O)c1ccc(CNC(=O)c2ccc3c(c2)S(=O)(=O)N=C2CCCCCN23)cc1,nt,-2.8,3.2,-0.3,0.0,0.0
Cc1cccc(OCc2n[nH]c(=S)n2-c2ccccc2)c1,i,nt,7.4,0.0,76.9*,0.0
CC(=O)Nc1ccc(S(=O)(=O)NCc2nc(-c3cccc(C)c3)no2)cc1,i,-0.4,-0.8,0.2,nt,0.0
COc1cc(NS(=O)(=O)c2ccc(NC(=O)COc3ccccc3Cl)cc2)nc(OC)n1,i,nt,-0.3,0.3,93.1*,0.0
CCCC(c1nnnn1CCOC)N(Cc1cc2cc(C)c(C)cc2[nH]c1=O)CC1CCCO1 (stereo not drawn),i,-1.6,-0.5,0.1,99.3*,7.0
CN(Cc1ccco1)C(=O)CCc1nc2sc3c(c2c(=O)[nH]1)CCCC3,i,14.5,3.1,0.1,8.7,2.0
CCSS(=O)(=O)c1cccc2cccnc12,i,153.8*,0.9,0.0,9.7,0.0
SMILES,Rce1 inhib,Rtt109 HAT inh,HDAC3 inh,Efflux pump inh,ALR H2O2 inh,GRK2 aptamer HTS
CCN(CCCNC(=O)CCNC(=O)Cn1cnc2ccccc2c1=O)c1cccc(C)c1,i,7.3,1.1,-0.1,99.3*,2.0
O=C(O)COc1ccccc1/C=N/n1c(C2CCCCC2)n[nH]c1=S,i,1.7,-0.8,-0.1,96.6*,3.0
CCN(CC)S(=O)(=O)c1ccc(Cl)c(NC(=O)COC(=O)/C=C/c2ccc(O)c(OC)c2)c1,i,-11.6,1.0,-0.4,8.5,100.0*
CCC(=O)N1CCN=C1SCc1ccc(Cl)cc1,i,4.6,-0.2,0.0,98.1*,0.0
COc1ccc(NC(=O)CCSCCC(=O)Nc2ccc(OC)cc2OC)c(OC)c1,i,-6.8,-5.3,1.1,97.4*,6.0
CCOC(=O)c1c(C)[nH]c(C(=O)COC(=O)c2ccc(N3CCCC3=O)cc2)c1C,i,-2.6,0.6,0.1,nt,0.0
COc1ccc(/C=C/c2cc(=O)c3cc(Cl)ccc3o2)cc1,i,5.3,-3.1,0.0,97.0*,0.0
CCN(C[C@H]1N[C@@](Cc2ccccc2)(C(=O)OC)[C@H]2C(=O)N(C)C(=O)[C@@H]12)C(=O)NC(C)C,nt,-0.3,8.8,-0.2,-2.5,0.0
CCc1ccc(NC(=O)CSc2nc(=O)n(CCCN3CCOCC3)c3c2CCC3)cc1,i,-6.0,3.7,0.1,97.7*,2.0
O=C(Nc1cccc(F)c1)N1CCCC(CNS(=O)(=O)Cc2ccccc2)C1 (stereo not drawn),i,17.0,-0.4,0.4,3.7,0.0
Fc1ccccc1Nc1n[nH]c(=S)s1,i,10.6,5.9,0.0,98.7*,0.0
CCOC(=O)Cc1nnc(NC(=O)CSc2nnc3c(n2)[nH]c2ccccc23)s1,i,-0.6,64.6*,0.0,-9.5,3.0
CCN(CC(=O)Nc1cccc(OC)c1)c1ncnc2sc(C)c(C)c12,i,5.3,5.4,0.1,87.5*,0.0
CC1=C(C#N)c2nc(N)c(C#N)c(C)c2/C1=C\c1ccc(OCC(=O)O)c(Cl)c1,i,9.7,4.5,-0.2,nt,4.0
CCOc1ccc(NC(=O)C(C)Sc2nnnn2C)cc1 (stereo not drawn),i,11.1,nt,0.1,0.4,3.0
Cc1ccc(-c2nc3cc(N)ccc3o2)cc1Br,i,8.8,-12.0,0.0,66.1,nt
O=S(=O)(Nc1ccccc1O)c1ccc(Cl)nc1,i,?,-0.2,0.0,99.0*,0.0
Cc1ccc(/C=N/N2C(=S)SC(C)(C)C2N(O)C(=O)Nc2ccc([N+](=O)[O-])cc2)cc1 (stereo not drawn),i,1.8,14.2,-0.1,-34.4,4.0
COc1cc(/C=N/NC(=O)CCn2nnc3ccccc32)ccc1O,i,-9.2,0.7,0.0,99.1*,3.0
COc1ccccc1C(=O)NNC(=O)C1CCCO1 (stereo not drawn),i,5.1,-4.3,0.2,1.2,1.0
O=C(CSc1ncc(S(=O)(=O)c2ccccc2)c(=O)[nH]1)Nc1ccccc1Cl,i,-6.7,-3.9,0.2,78.4*,7.0
O=C(O)CCc1nnc(SCC(=O)Nc2ccc(Br)cc2)[nH]c1=O,i,-5.9,6.0,0.3,26.6,1.0
COC1=C(C)C(O)=C(C(=O)/C=C/c2ccccc2)C(=O)C1(C)C,i,3.7,-1.7,-0.1,97.5*,0.0
CCS(=O)(=O)CCSc1nc2ccccc2s1,i,4.9,1.6,0.0,99.0*,3.0
COc1ccccc1N1CCN(S(=O)(=O)c2cccc(F)c2)CC1,nt,12.1,-1.4,0.2,96.9*,0.0
